Reference: the supplement of paper PMC10849652
The full data set covers some 7,900 targets. This sample favours those with a hit. About 0.6% of all pairs of compound and target were hits. Unmarked numbers belong to inactive results.

What was measured:
Experiment in all cases: log2 fold change, soluble protein after heating vs DMSO (PISA); higher = thermal stabilisation; K562 cells, 10 uM, 30 min; active = over 0.2 and 3.5 SD of the protein, either way, in both replicates (recomputed)
[1] = compound: NC(=O)Nc1cc(-c2cccc(F)c2)sc1C(=O)N[C@H]1CCCNC1
Outline: (§1)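 Quantification of soluble protein used TMTpro 16plex LC-MS/MS, with channel sums equalised. Samples were the supernatant after 21,000xg for 90 min of pooled aliquots from K562 cells (2×10^6 cells/mL) treated with 10 μM compound for 30 min, heated for 3 min over 48°C-58°C, and extracted in PBS with 0.5% NP-40 at 4°C. Values, from duplicates, describe thermal stability against control samples on a log2 fold-change scale.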

[2] = compound: NC(=O)c1cnc(N[C@@H]2CCCC[C@@H]2N)nc1Nc1cccc(-n2nccn2)c1
Outline: as §1

[3] = compound: NC1(c2ccc(-c3nc4ccn5c(=O)[nH]nc5c4cc3-c3ccccc3)cc2)CCC1
Outline: as §1

[4] = compound: NCC(=O)Nc1ccc(-n2nc(C(F)(F)F)cc2-c2ccc3c(ccc4ccccc43)c2)cc1
Outline: as §1

entinostat = compound: Nc1ccccc1NC(=O)c1ccc(CNC(=O)OCc2cccnc2)cc1 [entinostat]
Outline: as §1

vorinostat = compound: O=C(CCCCCCC(=O)Nc1ccccc1)NO [vorinostat]
Outline: as §1

citarinostat = compound: O=C(CCCCCCNC(=O)c1cnc(N(c2ccccc2)c2ccccc2Cl)nc1)NO [citarinostat]
Outline: as §1

silmitasertib = compound: O=C(O)c1ccc2c(c1)nc(Nc1cccc(Cl)c1)c1ccncc12 [silmitasertib]
Outline: as §1

[5] = compound: O=C1NC(=O)C(c2cnc3ccccn23)=C1c1cn2c3c(cc(F)cc13)CN(C(=O)N1CCCCC1)CC2
Outline: as §1

[6] = compound: c1cc(OCCN2CCCCC2)cc(-c2n[nH]c3ccc(-c4nnc[nH]4)cc23)c1
Outline: as §1

entospletinib = compound: c1cn2cc(-c3ccc4cn[nH]c4c3)nc(Nc3ccc(N4CCOCC4)cc3)c2n1 [entospletinib]
Outline: as §1

UniProt Q93074, sequence (Q93074 whole entry, looked up): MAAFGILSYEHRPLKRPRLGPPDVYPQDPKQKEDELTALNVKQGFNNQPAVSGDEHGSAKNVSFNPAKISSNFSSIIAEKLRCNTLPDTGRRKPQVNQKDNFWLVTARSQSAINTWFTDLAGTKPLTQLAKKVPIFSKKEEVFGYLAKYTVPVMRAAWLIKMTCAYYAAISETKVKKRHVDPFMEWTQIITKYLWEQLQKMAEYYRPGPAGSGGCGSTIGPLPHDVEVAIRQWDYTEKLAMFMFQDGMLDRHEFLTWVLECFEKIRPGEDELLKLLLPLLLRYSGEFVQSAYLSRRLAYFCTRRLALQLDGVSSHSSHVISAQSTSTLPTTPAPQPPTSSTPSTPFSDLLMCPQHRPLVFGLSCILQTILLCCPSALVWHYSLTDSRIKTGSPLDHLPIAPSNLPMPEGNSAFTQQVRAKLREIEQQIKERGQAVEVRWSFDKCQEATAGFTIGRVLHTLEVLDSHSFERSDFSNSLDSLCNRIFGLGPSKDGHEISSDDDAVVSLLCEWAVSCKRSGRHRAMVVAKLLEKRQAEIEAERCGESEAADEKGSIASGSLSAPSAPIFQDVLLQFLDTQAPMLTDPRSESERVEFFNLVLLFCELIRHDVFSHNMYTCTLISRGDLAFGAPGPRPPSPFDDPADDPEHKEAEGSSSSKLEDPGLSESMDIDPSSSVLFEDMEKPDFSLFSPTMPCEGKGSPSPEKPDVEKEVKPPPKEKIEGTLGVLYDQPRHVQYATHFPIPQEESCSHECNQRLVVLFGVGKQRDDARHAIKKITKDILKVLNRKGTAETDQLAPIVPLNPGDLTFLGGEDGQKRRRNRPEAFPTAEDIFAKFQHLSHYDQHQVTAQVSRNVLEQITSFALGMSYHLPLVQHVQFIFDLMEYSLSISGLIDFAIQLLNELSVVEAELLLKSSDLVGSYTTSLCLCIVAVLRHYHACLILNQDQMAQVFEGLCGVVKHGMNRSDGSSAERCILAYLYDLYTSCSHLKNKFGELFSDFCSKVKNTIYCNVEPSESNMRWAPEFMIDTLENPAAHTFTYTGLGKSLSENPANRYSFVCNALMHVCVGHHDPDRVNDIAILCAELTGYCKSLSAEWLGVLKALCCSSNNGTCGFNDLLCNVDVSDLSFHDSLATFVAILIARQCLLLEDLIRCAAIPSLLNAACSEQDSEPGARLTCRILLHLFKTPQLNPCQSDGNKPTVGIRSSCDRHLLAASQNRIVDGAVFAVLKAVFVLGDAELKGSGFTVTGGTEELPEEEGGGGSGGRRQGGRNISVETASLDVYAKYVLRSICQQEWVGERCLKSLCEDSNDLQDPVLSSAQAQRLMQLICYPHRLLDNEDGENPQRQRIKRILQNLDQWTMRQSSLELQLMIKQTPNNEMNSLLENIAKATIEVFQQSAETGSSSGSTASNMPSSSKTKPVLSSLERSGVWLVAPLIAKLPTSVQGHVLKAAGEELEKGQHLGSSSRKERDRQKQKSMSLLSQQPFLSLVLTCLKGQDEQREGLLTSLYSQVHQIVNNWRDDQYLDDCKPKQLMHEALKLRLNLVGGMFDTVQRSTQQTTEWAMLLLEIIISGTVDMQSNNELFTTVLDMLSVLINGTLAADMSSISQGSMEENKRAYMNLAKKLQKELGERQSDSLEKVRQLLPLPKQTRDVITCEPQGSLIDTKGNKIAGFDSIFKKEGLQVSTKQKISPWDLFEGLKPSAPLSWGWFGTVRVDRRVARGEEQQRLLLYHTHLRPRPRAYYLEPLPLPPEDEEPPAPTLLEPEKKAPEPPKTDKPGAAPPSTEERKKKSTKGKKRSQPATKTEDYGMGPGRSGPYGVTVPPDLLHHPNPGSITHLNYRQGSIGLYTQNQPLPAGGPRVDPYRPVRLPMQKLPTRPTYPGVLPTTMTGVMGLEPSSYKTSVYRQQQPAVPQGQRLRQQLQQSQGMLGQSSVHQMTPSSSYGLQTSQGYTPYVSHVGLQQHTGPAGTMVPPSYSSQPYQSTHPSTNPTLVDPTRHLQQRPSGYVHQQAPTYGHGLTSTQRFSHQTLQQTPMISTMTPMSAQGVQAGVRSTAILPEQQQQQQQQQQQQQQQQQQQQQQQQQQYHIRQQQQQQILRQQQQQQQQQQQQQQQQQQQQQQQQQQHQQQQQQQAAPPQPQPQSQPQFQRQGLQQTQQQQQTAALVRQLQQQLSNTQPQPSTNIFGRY
UniProt Q15528, sequence (Q15528 whole entry, looked up): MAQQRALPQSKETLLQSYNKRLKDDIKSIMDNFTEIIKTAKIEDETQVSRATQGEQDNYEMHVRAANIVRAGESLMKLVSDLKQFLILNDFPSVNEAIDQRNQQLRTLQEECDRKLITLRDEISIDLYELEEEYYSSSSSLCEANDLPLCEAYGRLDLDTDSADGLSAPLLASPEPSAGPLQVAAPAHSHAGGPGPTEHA
UniProt Q16539, sequence (Q16539 whole entry, looked up): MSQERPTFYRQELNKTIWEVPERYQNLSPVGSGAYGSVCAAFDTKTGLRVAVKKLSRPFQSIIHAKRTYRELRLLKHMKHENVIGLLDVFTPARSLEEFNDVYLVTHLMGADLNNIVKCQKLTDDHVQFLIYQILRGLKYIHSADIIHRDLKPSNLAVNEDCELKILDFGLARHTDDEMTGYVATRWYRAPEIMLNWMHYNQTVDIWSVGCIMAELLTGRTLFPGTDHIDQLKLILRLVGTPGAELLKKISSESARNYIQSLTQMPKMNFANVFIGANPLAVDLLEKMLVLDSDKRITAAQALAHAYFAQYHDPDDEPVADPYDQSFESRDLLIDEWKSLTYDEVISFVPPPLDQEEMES
UniProt P52294, sequence (P52294 whole entry, looked up): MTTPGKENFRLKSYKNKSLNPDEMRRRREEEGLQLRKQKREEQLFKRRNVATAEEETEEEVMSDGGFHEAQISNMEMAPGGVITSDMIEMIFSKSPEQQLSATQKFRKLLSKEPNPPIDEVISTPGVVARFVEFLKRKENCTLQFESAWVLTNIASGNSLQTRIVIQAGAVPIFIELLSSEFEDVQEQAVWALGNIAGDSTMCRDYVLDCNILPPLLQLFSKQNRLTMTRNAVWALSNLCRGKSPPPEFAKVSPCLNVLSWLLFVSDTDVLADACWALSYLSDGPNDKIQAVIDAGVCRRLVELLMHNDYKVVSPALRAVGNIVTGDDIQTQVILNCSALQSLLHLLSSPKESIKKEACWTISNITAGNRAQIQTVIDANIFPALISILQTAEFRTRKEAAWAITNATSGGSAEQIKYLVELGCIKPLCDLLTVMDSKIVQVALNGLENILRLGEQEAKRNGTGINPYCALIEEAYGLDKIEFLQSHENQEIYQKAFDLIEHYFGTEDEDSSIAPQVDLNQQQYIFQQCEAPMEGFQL
UniProt Q08334, sequence (Q08334 whole entry, looked up): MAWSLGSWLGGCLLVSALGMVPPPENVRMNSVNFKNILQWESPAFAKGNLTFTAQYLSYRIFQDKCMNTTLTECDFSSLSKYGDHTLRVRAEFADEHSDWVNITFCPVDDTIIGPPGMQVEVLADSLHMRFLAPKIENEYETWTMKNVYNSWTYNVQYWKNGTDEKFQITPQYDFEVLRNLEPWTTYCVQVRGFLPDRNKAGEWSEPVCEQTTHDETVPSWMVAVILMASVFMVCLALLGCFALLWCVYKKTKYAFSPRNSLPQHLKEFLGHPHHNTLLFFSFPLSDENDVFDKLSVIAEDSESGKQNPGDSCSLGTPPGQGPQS
UniProt P08514, sequence (P08514 whole entry, looked up): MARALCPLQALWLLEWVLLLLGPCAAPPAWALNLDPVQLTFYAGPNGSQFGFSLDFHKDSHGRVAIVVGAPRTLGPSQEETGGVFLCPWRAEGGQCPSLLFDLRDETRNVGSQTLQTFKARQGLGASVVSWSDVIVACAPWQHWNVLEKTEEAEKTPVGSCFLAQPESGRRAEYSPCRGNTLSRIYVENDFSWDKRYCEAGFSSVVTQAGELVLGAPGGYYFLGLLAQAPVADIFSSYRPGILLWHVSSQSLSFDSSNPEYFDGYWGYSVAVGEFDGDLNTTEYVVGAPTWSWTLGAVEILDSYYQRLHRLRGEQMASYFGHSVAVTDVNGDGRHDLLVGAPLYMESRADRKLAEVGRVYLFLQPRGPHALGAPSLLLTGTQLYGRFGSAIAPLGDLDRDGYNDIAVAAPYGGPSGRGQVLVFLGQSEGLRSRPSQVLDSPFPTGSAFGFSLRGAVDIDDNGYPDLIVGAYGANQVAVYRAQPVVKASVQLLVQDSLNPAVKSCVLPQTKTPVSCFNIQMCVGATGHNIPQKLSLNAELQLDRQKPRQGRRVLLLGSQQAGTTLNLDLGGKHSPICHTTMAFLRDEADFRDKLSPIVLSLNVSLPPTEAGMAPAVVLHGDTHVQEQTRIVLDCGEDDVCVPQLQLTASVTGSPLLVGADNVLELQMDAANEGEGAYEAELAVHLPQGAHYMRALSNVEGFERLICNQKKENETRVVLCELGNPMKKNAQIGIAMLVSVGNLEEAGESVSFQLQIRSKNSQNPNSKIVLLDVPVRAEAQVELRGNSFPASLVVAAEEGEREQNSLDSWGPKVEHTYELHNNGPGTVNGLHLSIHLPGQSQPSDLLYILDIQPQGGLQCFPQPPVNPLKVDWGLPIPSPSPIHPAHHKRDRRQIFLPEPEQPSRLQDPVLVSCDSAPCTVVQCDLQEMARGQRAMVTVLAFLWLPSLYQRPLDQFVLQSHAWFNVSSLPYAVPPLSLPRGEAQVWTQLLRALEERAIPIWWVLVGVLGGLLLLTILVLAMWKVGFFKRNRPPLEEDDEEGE
UniProt Q9H6K1, sequence (Q9H6K1 whole entry, looked up): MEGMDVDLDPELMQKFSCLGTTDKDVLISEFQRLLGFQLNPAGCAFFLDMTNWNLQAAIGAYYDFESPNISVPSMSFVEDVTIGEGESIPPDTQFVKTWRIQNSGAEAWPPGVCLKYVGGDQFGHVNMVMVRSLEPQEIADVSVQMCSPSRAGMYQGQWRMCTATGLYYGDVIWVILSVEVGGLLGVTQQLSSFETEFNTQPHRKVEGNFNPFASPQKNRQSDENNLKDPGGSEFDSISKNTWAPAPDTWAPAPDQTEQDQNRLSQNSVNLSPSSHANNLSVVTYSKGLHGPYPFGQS

| Target | log2 fold change [1] | log2 fold change [2] | log2 fold change [3] | log2 fold change [4] | log2 fold change (entinostat) | log2 fold change (vorinostat) | log2 fold change (citarinostat) | log2 fold change (silmitasertib) | log2 fold change [5] | log2 fold change [6] | log2 fold change (entospletinib) |
| --- | --- | --- | --- | --- | --- | --- | --- | --- | --- | --- | --- |
| LRPPRC (UniProt P42704) | -0.249 | -0.291 | -0.676 | -0.272 | 0.479 | 0.289 | 0.203 | 0.033 | -0.383 | -0.128 | 0.245 |
| LONP2 (UniProt Q86WA8) | 0.094 | 0.024 | -0.279 | 0.041 | -0.05 | -0.006 | -0.069 | 0.105 | -0.007 | -0.219 | -0.001 |
| LTV1 (UniProt Q96GA3) | 0.006 | 0.008 | 0.003 | 0.041 | 0.034 | -0.005 | -0.038 | 0.147 | 0.132 | -0.16 | 0.09 |
| LMNB1 (UniProt P20700) | 0.094 | -0.073 | 0.078 | -0.018 | 0.024 | -0.029 | 0.033 | 0.097 | -0.105 | -0.072 | -0.01 |
| KMT2C isoform 3 (UniProt Q8NEZ4) | -0.021 | 0.046 | -0.756 (active) | -0.006 | -0.03 | 0.19 | 0.104 | -0.052 | -0.094 | -0.076 | 0.052 |
| MCU (UniProt Q8NE86) | 0.005 | -0.059 | -0.142 | -0.131 | 0.034 | -0.013 | 0.075 | -0.007 | -0.034 | -0.052 | 0.031 |
| MARK3 (UniProt P27448) | -0.125 | -0.181 | -0.006 | -0.113 | 0.064 | 0.139 | 0.103 | -0.02 | -0.017 | -0.317 | -0.024 |
| MAP3K20 isoform 2 (UniProt Q9NYL2) | 0.09 | -0.041 | 0.099 | – | 0.056 | – | – | 0.009 | -0.008 | – | – |
| LYN isoform 2 (UniProt P07948) | 0.162 | 0.014 | – | -0.073 | -0.155 | – | – | – | 0.082 | – | – |
| MED12 isoform 2 (UniProt Q93074) | 0.022 | -0.455 | -0.191 | – | 0.066 | 0.22 | 0.181 | 0.016 | -0.005 | -0.311 | 0.177 |
| KIF13A isoform 4 (UniProt Q9H1H9) | -0.034 | -0.165 | – | – | 0.303 | – | – | – | – | – | – |
| ITGA2B (UniProt P08514) | 0.085 | -0.222 | – | -0.009 | -0.009 | -0.495 (active) | – | – | 0.02 | – | – |
| IP6K1 (UniProt Q92551) | -0.039 | -0.253 | -0.457 | – | 0.089 | 0.138 | -0.02 | -0.059 | -0.048 | 0.858 (active) | -0.029 |
| MED8 isoform 2 (UniProt Q96G25) | 0.048 | 0.2 | 0.038 | 0.303 | -0.107 | – | 0.035 | 0.079 | -0.043 | -0.092 | 0.034 |
| MARK2 (UniProt E9PC69) | -0.513 | -0.401 | – | -0.213 | 0.101 | – | 0.024 | – | 0.082 | -0.28 | 0.029 |
| MAGED1 isoform 2 (UniProt Q9Y5V3) | 0.098 | -0.029 | – | -0.258 | 0 | – | – | – | 0.262 | – | – |

| Target | log2 fold change [1] | log2 fold change [2] | log2 fold change [3] | log2 fold change [4] | log2 fold change (entinostat) | log2 fold change (vorinostat) | log2 fold change (citarinostat) | log2 fold change (silmitasertib) | log2 fold change [5] | log2 fold change [6] | log2 fold change (entospletinib) |
| --- | --- | --- | --- | --- | --- | --- | --- | --- | --- | --- | --- |
| MAPK14 (UniProt Q16539) | -0.019 | -0.047 | -0.136 | -0.033 | 0.022 | 0.027 | 0.051 | 0.37 | – | 0.058 | -0.006 |
| ITM2B (UniProt Q9Y287) | -0.036 | 0.091 | -0.144 | 0.021 | -0.083 | – | -0.006 | 0.38 (active) | 0.109 | -0.178 | -0.011 |
| KPNA1 (UniProt P52294) | -0.02 | -0.014 | -0.047 | -0.058 | 0.099 | 0.036 | 0.166 | 0.088 | 0.064 | -0.037 | 0.022 |
| LUM (UniProt P51884) | -0.067 | -0.108 | – | -0.002 | -0.033 | – | -0.042 | – | 0.185 | 0.47 | 0.331 |
| ILRUN (UniProt Q9H6K1) | -0.213 | -0.09 | -0.128 | -0.025 | 0.024 | – | 0.027 | 0.014 | -0.059 | -0.01 | -0.004 |
| IL27RA (UniProt Q6UWB1) | -0.077 | -0.091 | -0.116 | -0.123 | 0.016 | – | 0.082 | 0.009 | 0.154 | -0.172 | 0.112 |
| MAPKAPK5 (UniProt Q8IW41) | 0.382 (active) | 0.029 | -0.051 | -0.009 | 0.027 | 0.053 | -0.003 | -0.044 | -0.078 | 0.213 | -0.03 |
| MAP4K4 isoform 3 (UniProt O95819) | -0.199 | -0.154 | -0.204 | -0.013 | 0.07 | 0.075 | 0.044 | -0.024 | – | -0.179 | -0.019 |
| MELK (UniProt Q14680) | -0.384 | -0.128 | – | – | -0.052 | 0.062 | -0.001 | – | -0.016 | -0.366 | 0.025 |
| IPO11 isoform 2 (UniProt Q9UI26) | -0.004 | -0.074 | -0.113 | -0.039 | 0.022 | 0.027 | 0.048 | 0.032 | -0.027 | 0.005 | 0.022 |
| IL10RB (UniProt Q08334) | -0.113 | -0.121 | – | -0.031 | -0.431 (active) | 0.109 | 0.055 | – | 0.062 | -0.026 | 0.027 |
| MED22 (UniProt Q15528) | 0.042 | 0.029 | 0.064 | 0.023 | 0.049 | – | -0.243 | -0.01 | -0.074 | 0.322 (active) | -0.143 |
| MED25 isoform 3 (UniProt Q71SY5) | -0.016 | -0.021 | -0.591 (active) | 0.064 | 0.065 | -0.349 | 0.052 | 0.174 | – | -0.148 | -0.01 |
| LRBA, A0A494BZW2 | 0.036 | -0.031 | -0.114 | – | 0.232 | -0.032 | 0.03 | 0.011 | 0.063 | 0.028 | -0.025 |
| LPIN1 isoform 7 (UniProt Q14693) | -0.006 | -0.011 | -0.039 | -0.03 | -0.027 | 0.136 | 0.001 | -0.139 | -0.098 | -0.048 | -0.078 |
